The text below walks through data of PubChem BioAssay AID504652 (National Center for Advancing Translational Sciences (NCATS), 2011).

The structures appear in SMILES notation. Several values for one entry are separate records, joined by “and”; a condition that tells them apart may be missing. Equal values may be shown once. Hit rate of the full screen: of about 360,000 compounds, about 11,000 (3.1%) were called active. Only a selection was taken, and actives are over-represented in it overall. Unmarked numbers belong to inactive results. No stated cut-off is given here; in the data, active means activity change below about -30%; inactive means the rest.
On the % scale 0 is the no-effect control and ±100 the full control effect.

D(1A) dopamine receptor (Homo sapiens), sequence (P21728 whole entry, looked up): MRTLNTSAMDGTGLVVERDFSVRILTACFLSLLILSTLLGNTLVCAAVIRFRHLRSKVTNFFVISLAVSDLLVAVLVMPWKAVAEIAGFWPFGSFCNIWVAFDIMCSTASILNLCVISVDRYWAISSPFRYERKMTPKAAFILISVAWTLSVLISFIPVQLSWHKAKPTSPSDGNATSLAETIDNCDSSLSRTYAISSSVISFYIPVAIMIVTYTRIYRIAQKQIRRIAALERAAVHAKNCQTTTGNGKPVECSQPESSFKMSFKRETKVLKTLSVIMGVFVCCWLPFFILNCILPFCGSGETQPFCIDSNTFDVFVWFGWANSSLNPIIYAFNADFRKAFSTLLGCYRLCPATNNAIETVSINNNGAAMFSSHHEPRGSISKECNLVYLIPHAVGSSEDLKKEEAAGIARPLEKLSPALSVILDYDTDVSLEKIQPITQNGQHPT

The target of the assay is D(1A) dopamine receptor (Homo sapiens) (UniProt P21728). Put plainly: Antagonist of Human D 1 Dopamine Receptor: qHTS. The settings on record: HEK293 TREx D1 cells, calcium flux, dopamine EC80; at 10 µM; hits give low values. In outline:
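Kinetic fluorescence of a calcium dye serves as the read-out. D1-expressing Hek293 Trex cells, induced overnight at 30 C, are exposed to compound for 180 s before an EC80 dopamine addition, then read 180 s further.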
On the technique in general: Quantitative high-throughput screening tests each substance at several concentrations.
Consider `Cc1cccc(CC(=O)Nc2c3c(nn2-c2cccc(Cl)c2)CS(=O)C3)c1` (centres undefined), for which the activity change, negative = inhibition was -0.884%.

On to `O=C(CCc1ccccc1)Nc1ncc([N+](=O)[O-])s1`, for which the activity change, negative = inhibition is -30% (active).

Regarding `COc1ccc(CCNC(=O)c2ccc(CSCc3ccc(C)cc3)o2)cc1OC`, the activity change, negative = inhibition is -24.7%.

Turning to `O=C(NCc1ccco1)/C(=C/c1cccc([N+](=O)[O-])c1)NC(=O)c1ccco1`, the activity change, negative = inhibition is -9.94%.

On to `O=[S+]([O-])(c1ccc2c(c1)OCCO2)N1CCN([S+](=O)([O-])c2c(Cl)cc(Cl)cc2Br)CC1`, for which the activity change, negative = inhibition is -16.4%.

On to `COc1cc(NC(=O)Cn2c(=O)n(Cc3ccco3)c(=O)c3oc4ccccc4c32)cc(OC)c1`, for which the activity change, negative = inhibition is 8.05%.

As for `COc1ccc(CNC(=O)c2ccc3c(c2)nc2n3CCOC2)c(OC)c1`, the activity change, negative = inhibition was 1.06%.

With `CNC(=O)c1ccc(-c2nc(CN3CCc4ccccc43)c(C)o2)cc1`, the activity change, negative = inhibition is 6.56%.

Turning to `O=C(NCc1ccc(Cl)cc1)c1cc2c(nc3sccn32)s1`, the activity change, negative = inhibition was -58.9% (active).

For `COc1ccc(-n2cc(-c3ccccc3)c3c(=S)nc[nH]c32)cc1`, the activity change, negative = inhibition is -0.706%.

Regarding `COc1ccc(C(=O)NCC(c2ccc(N(C)C)cc2)N2CCc3ccccc32)c(OC)c1` (centres undefined), the activity change, negative = inhibition is -5.15%.

For `O=C1CC(c2cccc(Cl)c2)CC(O)=C1C=Nc1ccccc1` (centres undefined), the activity change, negative = inhibition was -3.8%.

With `CCOc1ccc(CNC(=O)c2ccc3c(c2)nnn3C2CCCC2)cc1`, the activity change, negative = inhibition is -28.9%.

`Cc1nn(C(C)C(=O)Nc2ccc(C(C)C)cc2)c(=O)c2c1sc1ccccc12` (centres undefined): the activity change, negative = inhibition is -14.9%.

In the case of `Cc1ccc(C)c(Cn2c(=O)n(CCC(=O)NCc3ccc4c(c3)OCO4)c(=O)c3sccc32)c1`, the activity change, negative = inhibition was -5.56%.

On to `COc1cccc(NC(=O)C(=O)NCC(c2ccc3c(c2)OCO3)N2CCN(C)CC2)c1` (centres undefined), for which the activity change, negative = inhibition is 27.8%.

`COc1ccc(C)cc1Nc1nc2ccccc2c2nnc(C)n12`: the activity change, negative = inhibition was 1.83%.

For `CC(C)c1ccc(NC(=O)Cn2ncc3ccccc32)cc1`, the activity change, negative = inhibition is -8.47%.

On to `Cc1ccc(Cn2c(C)c3cnn(CC(=O)NCc4ccccc4)c(=O)c3c2C)cc1`, for which the activity change, negative = inhibition is -2.69%.

Regarding `CCS(=O)(=O)n1nc(-c2ccc(OC)cc2)nc1SC`, the activity change, negative = inhibition was -19.3%.

With `Cc1ccccc1CN1C(=O)c2ccccc2Sc2ccc(C(=O)NCCCN3CCOCC3)cc21`, the activity change, negative = inhibition is -9.56% and -12%.

Take `Cc1nc(NNC(=O)c2ccccc2)cc(-c2ccccc2)n1`: the activity change, negative = inhibition is -10.3%.

Turning to `COC(=O)c1ccc(NC(=O)Nc2ccc(C)cc2)cc1`, the activity change, negative = inhibition is -35.1% (active).

As to `Cc1ccccc1CS(=O)(=O)CC1Nc2ccc(C(=O)NCc3ccc(Cl)cc3)cc2NC1=O` (centres undefined), the activity change, negative = inhibition was -8.08%.

Take `CCOc1ccc(-c2cc3c(=O)n(CC(=O)NCc4ccc(OC)cc4)ccn3n2)cc1`: the activity change, negative = inhibition is 8.73%.

For the molecule `Cc1nc2nc(SCC(=O)N(Cc3ccccc3)C(C)C)nn2c(C)c1Cc1ccccc1Cl`, the activity change, negative = inhibition was -7.72%.

For `Cc1ccc(C(C[N+](=O)[O-])c2c(C)cc3ccccn23)cc1` (centres undefined), the activity change, negative = inhibition was -51.3% (active).

Consider `CSc1ccc(C2C(C(=O)Nc3ccccc3)=C(C)Nc3nc4ccccc4n32)cc1` (centres undefined), for which the activity change, negative = inhibition was 3.8%.

`COc1ccc2cc(C(=O)NCC3CCCO3)[nH]c2c1` (centres undefined): the activity change, negative = inhibition is -7.79%.

Take `CCc1ccc(NC(=O)CCCc2nnc3n(CCCOC)c(=O)c4sccc4n23)cc1`: the activity change, negative = inhibition is -2.77%.

Take `CCOc1ccc(C2CC(=O)c3c([nH]c(C(=O)OCc4ccccc4)c3C)C2)cc1` (centres undefined): the activity change, negative = inhibition was -22.3%.

Turning to `COc1ccccc1NC(=O)[C@H](COCc1ccccc1)NC(=O)OC(C)(C)C`, the activity change, negative = inhibition was -13.2%.

As to `CCOc1ccc(N(CC(=O)NCCc2ccc(OC)cc2)S(C)(=O)=O)cc1`, the activity change, negative = inhibition was 6.98%.

`C#CCOCCOCCOCCNc1nc(N2CCN(C(=O)[C@H](C(C)C)n3cc(CCO)nn3)CC2)nc(N2CCN(C(=O)[C@H](C(C)C)n3cc(CCO)nn3)CC2)n1`: the activity change, negative = inhibition was 7.62%.

Consider `Cc1ccc(CNS(=O)(=O)c2ccc(C(=O)N(C)C)s2)cc1`, for which the activity change, negative = inhibition is 5.34%.

As for `CC(C)c1ccc(C2C(C(=O)c3ccco3)=C(O)C(=O)N2CC2CCCO2)cc1` (centres undefined), the activity change, negative = inhibition is -6.37%.

`O=S(=O)(NCCOc1cccc2cccnc12)c1ccc(F)cc1`: the activity change, negative = inhibition was 6.87%.

For `Cc1cc(C)c(NC(=O)Cn2c(SCC(=O)NCc3ccccc3)nc3ccccc32)c(C)c1`, the activity change, negative = inhibition was 2.9%.

`O=[N+]([O-])c1ccccc1OCCCCN1CCCCC1`: the activity change, negative = inhibition is -54.3% (active).

For the molecule `Cc1ccc(Cl)cc1NC(=O)CSc1nccn1C`, the activity change, negative = inhibition is -34.7% (active).

Regarding `CC1CCCN(CCOCCOc2ccccc2-c2ccccc2)C1` (centres undefined), the activity change, negative = inhibition is -48.5% (active).

For `CCOc1ccccc1C1CC(c2ccc(Cl)cc2)Nc2nc(N)nn21` (centres undefined), the activity change, negative = inhibition was 13.6%.

As for `CC(C)C(NC(=O)c1cccc(S(=O)(=O)N2CCOCC2)c1)C(=O)NCCc1ccccn1` (centres undefined), the activity change, negative = inhibition is 10.6%.

Take `Cc1ccc(-c2cc(C(F)(F)F)c(C#N)c(SCC(=O)Nc3ccccc3)n2)cc1`: the activity change, negative = inhibition was -36.2% (active).

With `COc1ccc(N(CC(=O)NC2CCCCC2)S(=O)(=O)c2c(C)[nH]c(=O)[nH]c2=O)cc1`, the activity change, negative = inhibition is -34% (active).

Regarding `O=C(CSc1oc(-c2ccccc2)nc1S(=O)(=O)c1ccc(Br)cc1)NC1CCCCC1`, the activity change, negative = inhibition is 8.79%.

For the molecule `O=C(O)c1ccc2c(c1)N(Cc1ccc(F)cc1)C(=O)c1ccccc1S2=O` (centres undefined), the activity change, negative = inhibition was -20.6%.

For `Cc1ccc(NC(=O)Nc2ccccc2)c(Br)c1`, the activity change, negative = inhibition is -35.1% (active).

For the molecule `CCn1cc(C(=O)NCC2COc3ccccc3O2)c2cc(OC)c(OC)cc2c1=O` (centres undefined), the activity change, negative = inhibition was 13.1%.

`O=C(NCCc1ccccc1)c1ccc2c(c1)N(Cc1ccc(F)cc1)C(=O)c1ccccc1S2(=O)=O`: the activity change, negative = inhibition is 6.04%.

Take `Cn1cc(S(=O)(=O)N2CCCCCC2)cc1C(=O)N1CCN(c2ccc(F)cc2)CC1`: the activity change, negative = inhibition was 5.3%.

Turning to `COc1ccc(C(=O)Nc2cccc(C(=O)OCc3cc(=O)n4c5c(sc4n3)CCCC5)c2)cc1`, the activity change, negative = inhibition was -2.93%.

Regarding `Cc1cccc(NS(=O)(=O)c2ccc(-c3cnc(C4CC4)o3)cc2)c1`, the activity change, negative = inhibition was -44.9% (active).

Take `CC1CCN(S(=O)(=O)c2ccc3c(ccn3CC(=O)O)c2)CC1`: the activity change, negative = inhibition was -15%.

For the molecule `Cc1ccc(OCCSc2nc3ccc(NC(=O)COc4ccc(C)cc4)cc3s2)cc1`, the activity change, negative = inhibition was -5.49%.

Consider `CCOC(=O)CNC(=O)c1cc2c(=O)n3cccc(C)c3nc2s1`, for which the activity change, negative = inhibition was 0.697%.

For `COc1cc(CNC(=O)c2cc3n(n2)CCCN(Cc2cccc(F)c2)C3=O)cc(OC)c1OC`, the activity change, negative = inhibition was -15.1%.

As to `COc1ccc(-n2c(C)nc3c(cnn3-c3ccc(F)cc3)c2=O)cc1`, the activity change, negative = inhibition is -26.8%.

On to `CCOC(=O)c1c(C)[nH]c(CCC(=O)NCCCN2CCN(c3cccc(Cl)c3)CC2)c1C`, for which the activity change, negative = inhibition is -31.4% (active).
